# Experimental data: PubChem BioAssay (EPA / NIEHS)
# Activity calls are given as the source filed them. The calls were made as follows: active = hit-call score of the fitted dose curve at least 0.9, where 1 is the maximum; inactive = score below 0.9.
# Columns and labels:
# [1] = ATG_E_Box_CIS: Attagene CIS-FACTORIAL HepG2 Assay for human Enhancer Box (E-box) (AID 2282936); conditions: HepG2 E-box cis-reporter transcription, actives raise or lower the signal
# Summary of the method: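 In this cell-based setup, HepG2 cells bearing transfected promoter-driven reporter units were exposed to chemicals for 24 h; reporter transcripts were amplified, 6-FAM-labelled, cut with HpaI and sized by capillary electrophoresis.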
# [2] = ATG_M_61_CIS: Attagene CIS-FACTORIAL HepG2 Assay for M61 Transcription Factor (Internal Marker) (AID 2282937); conditions: HepG2 Attagene CIS-FACTORIAL M61 internal marker reporter; actives raise or lower the signal
# Summary of the method: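 This endpoint serves as an internal background control within a multiplexed HepG2 cis-reporter panel. Cells are exposed for 24 h; reporter mRNA is amplified, fluorescently labelled and sized by capillary electrophoresis, with DMSO as negative control.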
# [3] = ATG_EGR_CIS: Attagene CIS-FACTORIAL HepG2 Assay for human Early Growth Response 1 (EGR1) (AID 2282938); conditions: HepG2 Attagene CIS-FACTORIAL EGR reporter mRNA; actives raise or lower the signal
# Summary of the method: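 HepG2, transient MRTU transfection (cis promoters), 24 h compound. RNA → RT (oligo-dT) → PCR → 6-FAM labelling → HpaI cut → CE fluorescence. Bidirectional fit, DMSO baseline.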
# [4] = ATG_M_19_CIS: Attagene CIS-FACTORIAL HepG2 Assay for M19 Transcription Factor (Internal Marker) (AID 2282939); conditions: HepG2 Attagene CIS-FACTORIAL M19 internal marker reporter; actives raise or lower the signal
# Summary of the method: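 Background-control endpoint from a multiplexed HepG2 reporter panel. Cells carrying cis-regulated reporter constructs are treated 24 h, then reporter transcripts are amplified, fluorescently labelled and sized by capillary electrophoresis. DMSO defines baseline.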
# [5] = ATG_ERE_CIS: Attagene CIS-FACTORIAL HepG2 Assay for Estrogen Response Element (ERE) (AID 2282940); conditions: HepG2 ERE cis-reporter, Attagene RNA transcript; actives raise or lower the signal
# Summary of the method: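 Cells used were human hepatoma HepG2, transfected with multiple reporter transcription units under cis-regulatory promoters. Reporter mRNA, read 24 h post-dosing via fluorescent RT-PCR products on capillary electrophoresis, was fitted bidirectionally relative to DMSO.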
# [6] = ATG_Ets_CIS: Attagene CIS-FACTORIAL HepG2 Assay for human Erythroblast Transformation Specific (ETS) (AID 2282941); conditions: HepG2 ETS cis-reporter transcription, actives raise or lower the signal
# Summary of the method: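 RT-PCR/capillary electrophoresis fluorescence read-out of reporter mRNA; HepG2 transient multi-reporter transfection; 24 h compound exposure; gain or loss of signal fitted bidirectionally relative to DMSO.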
# [7] = target: Hepatocyte nuclear factor 3-beta (Homo sapiens) (UniProt Q9Y261); test: ATG_FoxA2_CIS: Attagene CIS-FACTORIAL HepG2 Assay for human Forkhead box A2 (FOXA2) (AID 2282942); conditions: HepG2 cis-reporter transcription factor activity, 24 h; actives raise or lower the signal
# Summary of the method: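 Cells: HepG2, transient multiplex reporter transfection. Exposure 24 h. Detection: reporter-specific RT-PCR, fluorescent labelling, restriction digest, capillary electrophoresis. Analysis: bidirectional curve fit, DMSO as negative control.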
# [8] = ATG_FoxO_CIS: Attagene CIS-FACTORIAL HepG2 Assay for human Forkhead box O (FoxO) (AID 2282943); conditions: HepG2 Attagene cis-reporter, FoxO element, mRNA; actives raise or lower the signal
# Summary of the method: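 Transfected HepG2 reporter cells exposed to test chemical for 24 h; reporter RNA measured by reverse transcription, PCR and fluorescent capillary electrophoresis; curves fitted for increases and decreases against DMSO.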
# [9] = ATG_GATA_CIS: Attagene CIS-FACTORIAL HepG2 Assay for human GATA Binding Protein (AID 2282944); conditions: HepG2 GATA cis-element reporter, Attagene multiplex mRNA; actives raise or lower the signal
# Summary of the method: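 Endogenous transcription factor activity was captured through cis-promoter-driven reporters in transfected HepG2 cells. After 24 h exposure, reporter transcripts were quantified by RT-PCR with fluorescent capillary electrophoresis, and responses fitted both directions against DMSO.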
# [10] = ATG_GLI_CIS: Attagene CIS-FACTORIAL HepG2 Assay for human Zinc Finger Protein GLI1 (AID 2282945); conditions: HepG2, Attagene cis-factorial reporter mRNA, GLI element; actives raise or lower the signal
# Summary of the method: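 Transiently transfected HepG2 cells report endogenous transcription factor activity via cis-element-driven reporter units. After 24 h compound exposure, reporter mRNA was measured by RT-PCR with capillary electrophoresis; bidirectional fitting against DMSO baseline.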
# Hepatocyte nuclear factor 3-beta (Homo sapiens), sequence (Q9Y261 whole entry, looked up): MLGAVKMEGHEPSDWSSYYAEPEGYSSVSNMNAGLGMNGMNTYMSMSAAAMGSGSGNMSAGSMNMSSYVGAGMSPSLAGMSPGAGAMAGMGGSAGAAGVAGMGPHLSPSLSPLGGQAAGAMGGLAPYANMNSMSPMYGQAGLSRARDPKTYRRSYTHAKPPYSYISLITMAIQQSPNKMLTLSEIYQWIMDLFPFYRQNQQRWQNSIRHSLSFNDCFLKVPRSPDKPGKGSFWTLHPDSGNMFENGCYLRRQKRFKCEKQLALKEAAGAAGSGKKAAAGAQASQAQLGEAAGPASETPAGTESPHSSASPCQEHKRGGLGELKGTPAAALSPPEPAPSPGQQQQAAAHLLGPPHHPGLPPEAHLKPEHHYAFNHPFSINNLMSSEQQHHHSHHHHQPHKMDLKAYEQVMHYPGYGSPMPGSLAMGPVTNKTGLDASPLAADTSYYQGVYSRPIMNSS
SMILES,outcome [1],outcome [2],AC50 [3],outcome [4],outcome [5],outcome [6],outcome [7],outcome [8],outcome [9],outcome [3],AC50 [5],outcome [10],AC50 [1]
CCOC(=O)N1CCC(=C2c3ccc(Cl)cc3CCc3cccnc32)CC1,inactive,inactive,6.7 µM (active),inactive,inactive,inactive,inactive,inactive,inactive,,,,
CCOC(=O)[C@H](C)O,inactive,inactive,,inactive,inactive,inactive,inactive,inactive,inactive,inactive,,,
CC(C)c1ccc2c(C(C)C)cc(C(C)C)c(S(=O)(=O)O)c2c1,inactive,inactive,,inactive,,inactive,inactive,inactive,inactive,inactive,49.7 µM (active),inactive,
CCC(CO)CO,inactive,inactive,,inactive,inactive,inactive,inactive,inactive,inactive,inactive,,,
ON(Cc1ccccc1)Cc1ccccc1,inactive,inactive,,inactive,inactive,inactive,inactive,inactive,,inactive,,,
Cc1cccc(OCCOc2cccc(C)c2)c1,inactive,inactive,,inactive,inactive,inactive,inactive,inactive,inactive,inactive,,,
CCCOC(=O)CCCCC(=O)OCCC,inactive,inactive,,inactive,inactive,inactive,inactive,inactive,inactive,inactive,,,
C=COCCCC,inactive,inactive,,inactive,inactive,inactive,inactive,inactive,inactive,inactive,,inactive,
O=S(=O)(O)CC(O)CCl (stereo not drawn),inactive,inactive,,inactive,inactive,inactive,inactive,inactive,inactive,inactive,,,
Cc1cccc(C(=O)O)c1,inactive,inactive,,inactive,inactive,inactive,inactive,inactive,inactive,inactive,,,
C=C(C)C(=O)OCC(C)C,inactive,inactive,,inactive,inactive,inactive,inactive,inactive,inactive,inactive,,inactive,
CC(C)c1ccc2cc(C(C)C)ccc2c1,inactive,inactive,,inactive,inactive,inactive,inactive,inactive,inactive,inactive,,,
O=C(C(Cl)Cl)N1CCOC12CCCCC2,inactive,inactive,19.3 µM (active),inactive,inactive,inactive,inactive,inactive,inactive,,,,
CCC(C)C=O (stereo not drawn),inactive,inactive,,inactive,inactive,inactive,inactive,inactive,inactive,inactive,,,
COC=O,inactive,inactive,,inactive,inactive,inactive,inactive,inactive,inactive,inactive,,inactive,
CCCCOCCOC(=O)COc1nc(Cl)c(Cl)cc1Cl,inactive,inactive,,inactive,,inactive,inactive,inactive,inactive,inactive,26.2 µM (active),inactive,
CC(C)=CCC[C@H](C)CCO,inactive,inactive,,inactive,inactive,inactive,inactive,inactive,inactive,inactive,,inactive,
O=C(/C=C/C=C/c1ccc2c(c1)OCO2)N1CCCCC1,inactive,inactive,100 µM (active),inactive,inactive,inactive,inactive,inactive,inactive,,,inactive,
CCOC(=O)Cc1cccc2ccccc12,inactive,inactive,,inactive,inactive,inactive,inactive,inactive,inactive,inactive,,inactive,
C[Si](C)O[Si](C)(C)O[Si](C)(C)O[Si](C)C,inactive,inactive,,inactive,,inactive,inactive,inactive,inactive,inactive,46.2 µM (active),inactive,
CO[Si](CCC1CCC2OC2C1)(OC)OC (stereo not drawn),inactive,inactive,,inactive,inactive,inactive,inactive,inactive,inactive,inactive,,inactive,
CCCc1ccc(OC)cc1,inactive,inactive,,inactive,inactive,inactive,inactive,inactive,inactive,inactive,,inactive,
COC(=O)/C=C/C(C)=C\C=C\C(C)=C\C=C\C=C(C)\C=C\C=C(C)\C=C\C(=O)O,inactive,inactive,,inactive,inactive,inactive,inactive,inactive,inactive,inactive,,inactive,
C=CC(C)(CCC=C(C)C)OC(=O)CC(C)C (stereo not drawn),inactive,inactive,,inactive,,inactive,inactive,inactive,inactive,inactive,74.1 µM (active),inactive,
O=C(O)Cc1c(Cl)ccc(Cl)c1Cl,inactive,inactive,,inactive,inactive,inactive,inactive,inactive,inactive,inactive,,inactive,
CC/C=C\C/C=C\C/C=C\CCCCCCCC(=O)O,,inactive,103 µM (active),inactive,inactive,inactive,inactive,inactive,inactive,,,inactive,100 µM (active)
